# A selection: hits, their analogues and other compounds. The true share with any hit is near 4.2%.
# NLRP3 yeast inh = blocks the NALP3 inflammasome reconstituted in yeast; 0.39% of 330,000 active; AID 2825; Yeast reconstituted NLRP3/ASC/caspase-1, beta-gal luminescence, 24 h; inhibition, % at 10 µM;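 active means inhibition of 50% or more; inactive means inhibition below 50%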;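 further: plate controls were induced DMSO wells for no effect and uninduced yeast grown without galactose for full effect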
# NALP1 inh = NALP1 inhibition | S. cerevisiae NALP1/ASC/caspase-1 growth, X-gal OD620, 72 h | inhibition, % at 10 µM | 0.61% of 280,000 active | AID 2071; in the data active means inhibition mostly above about 24%, no sharp cut-off; inactive means mostly below about 32%
# tim10-1 inh = tim10-1 yeast growth inhibition; S. cerevisiae tim10-1 ts strain growth, BacTiter-Glo, 24 h; inhibition, % at 20 µM; 2.2% of 330,000 active; AID 463190;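 active means inhibition of at least 40%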;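 further: mutant grown at 25 °C; 0% = DMSO wells with yeast and 100% = wells holding no yeast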
# V-ATPase pHluor = regulators of yeast V-ATPase proton transport; S. cerevisiae, pHLuorin cytosolic pH fluorescence; response, % at 10 µM; 0.37% of 350,000 active; in the data active means response mostly above about 7.3%, no sharp cut-off; inactive means mostly below about 5.4%; further: actives read high
# tim23-1 inh = growth inhibitors of tim23-1 mutant yeast. 1.3% of 330,000 active. AID 463212. S. cerevisiae tim23-1 growth, BacTiter-Glo luminescence, 24 h. inhibition, % at 20 µM;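 active means growth inhibition of the mutant yeast at or above 50%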;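 further: temperature-sensitive mutant grown at 25 °C; plate controls were DMSO-treated mutant yeast for no effect and medium wells lacking yeast for full effect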
# TIM10 inh = TIM10 yeast growth inhibition. S. cerevisiae TIM10 strain growth, BacTiter-Glo luminescence, 24 h. inhibition, % at 10 µM. 1.4% of 330,000 active. AID 463195;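 active means inhibition of 40% or more at the single tested concentration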;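 further: wild-type TIM10 isogenic control strain grown at permissive 25 °C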
# tim10-1 conf = tim10-1 yeast growth inhibition, confirmed. shares compounds with tim10-1 inh. S. cerevisiae tim10-1 ts strain growth, BacTiter-Glo, 24 h. inhibition, % at 20 µM. 56% of 7,400 active. AID 463213;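 active means inhibition of yeast growth at or above a set limit in either of two repeat tests at 20 µM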;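 further: tim10-1 mutant grown at permissive 25 °C to find synthetic lethal compounds; 0% = DMSO yeast wells and 100% = medium wells without yeast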
# tim10 confirm = confirmation of TIM10 yeast growth inhibitors; shares compounds with TIM10 inh; S. cerevisiae tim10 strain growth, BacTiter-Glo luminescence, 24 h; inhibition, % at 10 µM; 63% of 4,600 active; AID 463215;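 active means inhibition of yeast growth at or above a set limit in either of two replicates at 10 µM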;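 further: this counterscreen used the strain with wild-type TIM10; 0% = yeast with DMSO and 100% = medium wells lacking yeast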
# * marks the source's active call; other numbers are inactive results; / = no result shown.
SMILES,NLRP3 yeast inh,NALP1 inh,tim10-1 inh,V-ATPase pHluor,tim23-1 inh,TIM10 inh,tim10-1 conf,tim10 confirm
CC(C(=O)N1CCCCCC1)N(c1ccc(Cl)cc1)S(C)(=O)=O (centres undefined),14,-7,23,1,27,3,/,/
S=C(NNc1cccc(Cl)c1)NC1CCCCC1,-1,-4,49*,-5,40,61*,41*,55*
c1ccc2c(c1)OCC(c1nnc3sc(-c4ccc5c(c4)OCO5)nn13)O2 (centres undefined),-30,8,42*,9,27,48*,28,13
Cc1ccc(Oc2nnc(-c3cccs3)c3ccccc23)cc1C,16,14,46*,-2,42,46*,20,13
CCOc1ccc(NC(=O)Cn2sc3nc(C)cc(C)c3c2=O)cc1,7,-10,83*,-2,9,46*,90*,88*
CN1CCN(C2=C(Cl)C(=O)C(c3cnc(N4CCCCC4)s3)=C(Cl)C2=O)CC1,15,72*,72*,17*,25,45*,60*,44*
COc1ccc(/C=C2\CCC(C3CCCC3)C2=O)cc1Cn1cccn1 (centres undefined),27,18,26,-4,31,18,/,/
COc1ccccc1N1CCN(C(=O)c2cc(-c3ccc(Cl)cc3)on2)CC1,-2,-2,47*,-2,33,48*,32*,30*
CN1CCC(NC(=S)NC2CC2)CC1,11,20,4,3,1,10,/,/
COc1ccc(Cn2c(SCc3ccc(C)cc3)nc3cc(OC)c(OC)cc3c2=N)cc1Cl,19,/,90*,4,42,62*,87*,-6
Cc1ccc(C)c(NC(=S)NCc2ccc3[nH]c4c(c3c2)CCCC4)c1,23,24,45*,6,43,43*,35*,40*
O=C(CNC(=O)c1ccc(Br)o1)NCC1COc2ccccc2O1 (centres undefined),-2,/,14,1,15,4,/,/
CCc1cccc2c(C(=O)COC(=O)c3ccc([N+](=O)[O-])s3)c[nH]c12,47,101,64*,0,-93,74*,23,76*
CC(=O)/C=C(\C)Nc1c(C)n(C)n(-c2ccccc2)c1=O,16,14,-2,1,0,-1,/,/
COc1cc2c(cc1OC)C(c1ccc(-c3ccccc3Cl)o1)=NCC2,28,25,46*,3,49,46*,40*,47*
N#Cc1cccc2c1-c1ccccc1/C2=N/NC(N)=S,21,-2,52*,-2,40,47*,41*,56*
Cc1ccnc(NS(=O)(=O)c2ccc(NC(=O)c3ccc(Cl)cc3[N+](=O)[O-])cc2)n1,18,-2,11,-2,8,-1,/,/
O=c1c(Cl)c(N/N=C/c2ccc(Cl)cc2)cnn1-c1ccccc1,28,17,47*,/,15,46*,26,9
S=C(NCCc1ccccc1)N1CCN(Cc2ccc(Cl)c(Cl)c2)CC1,28,22,-7,-4,5,-4,/,/
COC(=O)c1cccc(NC(=O)CN2CCOCC2)c1,16,-8,-6,2,-3,-5,/,/
Cc1cc(C(=O)COC(=O)c2nccnc2N)c(C)n1C,6,-16,4,2,-6,3,/,/
CC(C)(C)OC(=O)N[C@@H](Cc1ccccc1)c1nnc(S(=O)(=O)Cc2ccccc2)o1,12,-5,73*,/,48,59*,55*,46*
COc1cccc(C(=O)NCC(=O)OCC(=O)c2ccccc2)c1,12,29,13,2,0,12,/,/
COc1ccc(C(=O)C[N+]2(C)CCOCC2)cc1,8,-8,0,-1,15,7,/,/
NC(=O)CN1CCN(c2nc(-c3ccc(F)cc3)cs2)CC1,8,-4,18,-2,3,1,/,/
SMILES,NLRP3 yeast inh,NALP1 inh,tim10-1 inh,V-ATPase pHluor,tim23-1 inh,TIM10 inh,tim10-1 conf,tim10 confirm
S=c1[nH]nc(CSc2nc3ccccc3s2)n1C1CCCCC1,38,-12,47*,-1,31,49*,42*,2
Cc1ccccc1CS(=O)(=O)c1nnc([C@H](Cc2ccccc2)NC(=O)OC(C)(C)C)o1,24,13,72*,-3,33,68*,51*,50*
O=C(CCC(C(=O)c1ccccc1)c1ccccc1)c1ccccc1 (centres undefined),/,/,/,0,/,/,/,/
O=c1c2ccccc2sn1-c1ccccc1,30,8,86*,6,32,58*,51*,97*
CN(C)c1ccc(/C=N/n2c(-c3ccccc3Br)n[nH]c2=S)cc1,6,/,42*,-3,44,41*,24,24
C=CCn1c(=O)c2ccccc2n2c(SCc3c(C(=O)OCC)oc4ccccc34)nnc12,4,-1,41*,1,35,42*,38*,17
O=C(c1ccc(Cl)nc1)c1cccs1,12,/,-13,/,-11,-9,/,/
COc1cccc(N2CCN(CC(=O)Nc3nc4c(s3)CC(C)CC4)CC2)c1 (centres undefined),8,7,40*,3,37,40*,20,29
CCOC(=O)CNC(=O)Cc1ccc(Cl)cc1,8,14,4,0,1,2,/,/
COc1ccc(S(=O)(=O)N2CCCCCC2)cc1C(=O)N(C)Cc1ccc(F)cc1,6,/,24,-4,21,10,/,/
CC(C)(C)OC(=O)NCCCC[C@H](NC(=O)c1nc[nH]c1C(=O)N1CCN(C(=O)OC(C)(C)C)CC1)C(=O)OC(C)(C)C,-11,-4,1,4,-6,-4,/,/
O=C(Cc1cccs1)NNC(=S)NC(=O)c1ccco1,20,-24,1,1,-21,7,/,/
CN1/C(=C\C(=O)Nc2cccc(Cl)c2)C(C)(C)c2ccccc21,15,33,40*,4,47,41*,34*,43*
O=C(COc1ccc(Br)cc1)Nc1ccc2oc(=O)ccc2c1,24,3,3,2,11,5,/,/
Cc1ccc(NC(=O)c2cc(C)n(-c3cccc(C)c3)c2C)cc1,18,7,16,3,43,34,/,/
Cc1cc(C)c(S(=O)(=O)N(CC(=O)N2CCCC2)C2CCCCC2)c(C)c1,-1,/,40*,0,48,43*,23,14
COc1ccc(O)c(C(=O)/C=C/c2cc3ccccc3o2)c1,17,/,57*,-7,39,48*,37*,-11
O=C(CN=C1NS(=O)(=O)c2ccccc21)OCC(=O)c1ccccc1,3,13,3,1,3,6,/,/
Cc1cccc(-c2nnc3sc(-c4ccccc4C)nn23)c1,18,7,55*,-3,33,41*,66*,44*
